This note sets out measurements from PubChem BioAssay AID2049 (The Scripps Research Institute Molecular Screening Center, 2009).

Structures are written as SMILES. Activity calls are given as the source filed them. No rule for the calls is given here.

The assay deals with BCL3. The assay is described as follows: STAT3 activators, late-stage profile, late-stage follow-up, cell-based, STAT1 reporter, BCL3 qPCR, cytotoxicity (AID 2049). The conditions noted are these: human cell reporter, STAT3/STAT1 activation; BCL3 mRNA qPCR, at 10 µM, stronger effect = higher value.

As for `COc1cc(NC(=O)c2cc(C3CC3)on2)c(OC)cc1Cl`, the fold change worked out at 2.07 and the outcome was “active; probe”.
As for `COc1cc(NC(=O)c2cc(C(C)C)on2)c(OC)cc1Cl`, the fold change is 0.42 and the outcome is “inactive; active”.
For `CCCc1cc(C(=O)Nc2cc(OC)c(Cl)cc2OC)no1` the same measures were 1.3 and “active”.
